Experimental data reported in the supplement of paper PMC8728848.
About 410 targets per protein were measured; listed, in parts, are those with the strongest signals and a random draw of the rest.

Tests used:
Test in all cases: glycan array binding signal (z-score within array); higher = stronger binding
Details in all cases: glycan notation: IUPAC condensed, linker removed
[1] = molecular target: Fuc(a1-2)Gal(b1-3)GlcNAc(b1-2)Man(a1-3)[Fuc(a1-2)Gal(b1-3)GlcNAc(b1-2)Man(a1-6)]Man(b1-4)GlcNAc(b1-4)GlcNAc
Summary of the method: (§1)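 Glycan array data were curated from 3228 arrays in the Consortium for Functional Glycomics database and kept only where the protein sequence was available. Glycan names were converted to IUPAC-condensed notation, and columns mapping to the same glycan were averaged. The binding signal is a within-array Z-score, averaged across arrays of the same protein sequence at different concentrations or buffers and across linkers. Negative Z-scores can be read as non-binding.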

[2] = molecular target: Fuc(a1-2)[Gal(a1-4)]Gal(b1-4)GlcNAc
Summary of the method: as §1

[3] = molecular target: Fuc(a1-3)[Gal(b1-4)]GlcNAc(b1-4)Gal(b1-4)[Fuc(a1-3)]GlcNAc(b1-4)Gal(b1-4)[Fuc(a1-3)]GlcNAc
Summary of the method: as §1

Gal(a1-3)Gal = molecular target: Gal(a1-3)Gal
Summary of the method: as §1

[4] = molecular target: Gal(a1-3)Gal(b1-3)GlcNAc(b1-2)Man(a1-3)[Gal(a1-3)Gal(b1-3)GlcNAc(b1-2)Man(a1-6)]Man(b1-4)GlcNAc(b1-4)GlcNAc
Summary of the method: as §1

[5] = molecular target: Gal(a1-4)Gal(b1-4)GlcNAc(b1-2)Man(a1-3)[Gal(a1-4)Gal(b1-4)GlcNAc(b1-2)Man(a1-6)]Man(b1-4)GlcNAc(b1-4)GlcNAc
Summary of the method: as §1

Gal(b1-2)Gal = molecular target: Gal(b1-2)Gal
Summary of the method: as §1

[6] = molecular target: Gal(b1-3)[GlcNAc(b1-6)]GalNAc
Summary of the method: as §1

[7] = molecular target: Gal(b1-4)GlcNAc(b1-2)Man(a1-3)Man(b1-4)GlcNAc(b1-4)GlcNAc
Summary of the method: as §1

[8] = molecular target: Gal(b1-4)GlcNAc(b1-2)Man(a1-3)[Gal(b1-4)GlcNAc(b1-2)Man(a1-6)]Man(b1-4)GlcNAc(b1-4)GlcNAc
Summary of the method: as §1

[9] = molecular target: Gal(b1-4)GlcNAc(b1-2)Man(a1-3)[GlcNAc(b1-2)Man(a1-6)]Man(b1-4)GlcNAc(b1-4)GlcNAc
Summary of the method: as §1

[10] = molecular target: Gal(b1-4)GlcNAc(b1-2)Man(a1-3)[Man(a1-6)]Man(b1-4)GlcNAc(b1-4)GlcNAc
Summary of the method: as §1

[11] = molecular target: Gal(b1-4)GlcNAc(b1-3)GalNAc
Summary of the method: as §1

Gal3S(b1-3)GalNAc = molecular target: Gal3S(b1-3)GalNAc
Summary of the method: as §1

Gal3S6S(b1-4)GlcNAc6S = molecular target: Gal3S6S(b1-4)GlcNAc6S
Summary of the method: as §1

Gal6S(b1-4)GlcNAc6S = molecular target: Gal6S(b1-4)GlcNAc6S
Summary of the method: as §1

GalNAc(a1-3)Gal = molecular target: GalNAc(a1-3)Gal
Summary of the method: as §1

[12] = molecular target: GlcNAc(a1-4)Gal(b1-3)GlcNAc
Summary of the method: as §1

[13] = molecular target: GlcNAc(a1-4)Gal(b1-4)GalNAc
Summary of the method: as §1

[14] = molecular target: GlcNAc(a1-4)Gal(b1-4)GlcNAc
Summary of the method: as §1

[15] = molecular target: GlcNAc(a1-6)Gal(b1-4)GlcNAc
Summary of the method: as §1

[16] = molecular target: Man(a1-3)[Man(a1-6)]Man(a1-6)[Man(a1-2)Man(a1-3)]Man(b1-4)GlcNAc(b1-4)GlcNAc
Summary of the method: as §1

[17] = molecular target: Neu5Ac(a2-3)Gal(b1-4)GlcNAc(b1-6)[Neu5Ac(a2-3)Gal(b1-3)]GalNAc
Summary of the method: as §1

[18] = molecular target: Neu5Ac(a2-3)Gal(b1-4)[Fuc(a1-3)]GlcNAc(b1-3)GalNAc
Summary of the method: as §1

[19] = molecular target: Neu5Ac(a2-3)Gal6S(b1-4)GlcNAc
Summary of the method: as §1

Neu5Ac(a2-3)GalNAc = molecular target: Neu5Ac(a2-3)GalNAc
Summary of the method: as §1

[20] = molecular target: Neu5Ac(a2-6)Gal(b1-4)GlcNAc(b1-3)Gal(b1-4)GlcNAc(b1-3)Gal(b1-4)GlcNAc
Summary of the method: as §1

Neu5Ac(b1-6)GalNAc = molecular target: Neu5Ac(b1-6)GalNAc
Summary of the method: as §1

Neu5Gc(a2-6)GalNAc = molecular target: Neu5Gc(a2-6)GalNAc
Summary of the method: as §1

B1: CLEC-1 (Homo sapiens), Q9NZH3 (protein)
chain: MQAKYSSTRDMLDDDGDTTMSLHSQASATTRHPEPRRTEHRAPSSTWRPVALTLLTLCLVLLIGLAAWGLLFFQYYQLSNTGQDTISQMEERLGNTSQELQSLQVQNIKLAGSLQHVAEKLCRELYNKAGAHRCSPCTEQWKWHGDNCYQFYKDSKSWEDCKYFCLSENSTMLKINKQEDLEFAASQSYSEFFYSYWTGLLRPDSGKAWLWMDGTPFTSELFHIIIDVTSPRSRDCVAILNGMIFSKDCKELKRCVCERRAGMVKPESLHVPPETLGEGD
Question: Which results are given for B1?
Answer: glycan array binding signal (z-score) [1]: 6.09; glycan array binding signal (z-score) [2]: -0.046; glycan array binding signal (z-score) [3]: 0.063; glycan array binding signal (z-score) (Gal(a1-3)Gal): -0.376; glycan array binding signal (z-score) [4]: 3.16; glycan array binding signal (z-score) [5]: 5.92; glycan array binding signal (z-score) (Gal(b1-2)Gal): -0.482; glycan array binding signal (z-score) [6]: -0.033; glycan array binding signal (z-score) [7]: 1.79; glycan array binding signal (z-score) [8]: 0.112; glycan array binding signal (z-score) [9]: -0.583; glycan array binding signal (z-score) [10]: 11; glycan array binding signal (z-score) [11]: -0.261; glycan array binding signal (z-score) (Gal3S(b1-3)GalNAc): -0.341; glycan array binding signal (z-score) (Gal3S6S(b1-4)GlcNAc6S): 3.17; glycan array binding signal (z-score) (Gal6S(b1-4)GlcNAc6S): 0.66; glycan array binding signal (z-score) (GalNAc(a1-3)Gal): -0.34; glycan array binding signal (z-score) [12]: -0.516; glycan array binding signal (z-score) [13]: -0.035; glycan array binding signal (z-score) [14]: 2.86; glycan array binding signal (z-score) [15]: 2.11; glycan array binding signal (z-score) [16]: 0.433; glycan array binding signal (z-score) [17]: -0.142; glycan array binding signal (z-score) [18]: 2.82; glycan array binding signal (z-score) [19]: -0.086; glycan array binding signal (z-score) (Neu5Ac(a2-3)GalNAc): -0.178; glycan array binding signal (z-score) [20]: -0.43; glycan array binding signal (z-score) (Neu5Ac(b1-6)GalNAc): -0.392; glycan array binding signal (z-score) (Neu5Gc(a2-6)GalNAc): -0.297
